# For some assays here: Potency and affinity values are given separately. The source made the active and inactive calls.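 Rule for the calls, unless noted: active = z-score of at least 1.8 in each of two replicates, scored against plate mean and spread of sample wells; inactive = the rest.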
# How the values were obtained:
# [1] = polyglutamine-triggered caspase-3 activation inhibitors, cell-based (AID 1583); conditions: polyglutamine-induced caspase-3 activation, cell assay; stronger effect = higher value;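 tested at 10 µM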
# [2] = suppressors of polyQ aggregation in yeast, 75Q-TubU reporter (AID 1593); conditions: Yeast 75Q polyglutamine aggregation reporter
# [3] = rescue of polyQ-huntingtin neuronal dysfunction in worms, whole organism, C. elegans mechanosensory neurons, N-terminal huntingtin (AID 1599); conditions: touch response, stronger effect = higher value
# [4] = inhibitors of mitochondrial cytochrome c release, biochemical, purified mitochondria (AID 1603); conditions: stronger effect = lower value;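 note: mouse liver mitochondria challenged with calcium chloride; signal normalized to the plate average as 100%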
# [5] = inhibitors of polyQ protein aggregation (AID 1604); conditions: polyglutamine-induced protein aggregation inhibition assay; stronger effect = higher value; tested at 2.5 µM
# [6] = enhancers of glutamate uptake in motor neurons, MN-1 cell line (AID 1612); conditions: MN-1 motor neuron cells, stronger effect = higher value;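 note: tested at 1 µM final; 0% = mean of DMSO vehicle wells on each plate; positive means more glutamate uptake than control and negative means less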
# [7] = reducers of polyQ inclusions in PC12 cells, cell-based, NGF-treated PC12, GFPQ80 (AID 1614); conditions: PC12 NGF-treated GFP-polyQ80 inclusion reduction;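 note: lower means fewer inclusions and 0 means no inclusions at all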
# [8] = suppressors of polyglutamine aggregation in yeast, 75Q-TubH (AID 1616); conditions: S. cerevisiae 75Q-TubH polyglutamine aggregation suppression; stronger effect = higher value
# [9] = circadian clock period modulators, cell-based, LOPAC library, luminescence reporter (AID 2774; call rule not given here;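 note: values are relative to mean of DMSO wells on each plate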); conditions: circadian reporter cells, at 7 µM, actives lie on both sides
# [10] = liver-stage malaria parasite growth inhibition, primary screen, cell-based, HepG2, luciferase luminescence, HepG2 viability (AID 624349; in the data active = parasite load remaining mostly below about 12%, no sharp cut-off; inactive = mostly above about 10%;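 note: 100% = mean of DMSO negative control wells on the same plate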); conditions: P. berghei liver stage in HepG2, luciferase luminescence, concentration not given here; parasite load remaining: stronger effect = lower value; viability: measured here: HepG2 viability without parasites
# [11] = viability rescue of complex I mutant cybrids, primary screen, cell-based, galactose medium, ATP luminescence (AID 1645843); conditions: complex I mutant cybrid cells, 72 h, stronger effect = higher value;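 note: positive z means more ATP and so rescue of galactose-driven cybrid death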
SMILES,inhibition [1],score [2],rescue above control [3],cytochrome c release ratio [4],inhibition of aggregation [5],glutamate uptake change [6],inclusion score [7],aggregation suppression score [8],period change [9],parasite load remaining [10],viability [10],z-score [11]
NC[C@@H]1O[C@H](O[C@H]2[C@@H](O)[C@H](O[C@@H]3[C@@H](O)[C@H](N)C[C@H](N)[C@H]3O[C@@H]3O[C@H](CO)[C@@H](O)C[C@H]3N)O[C@@H]2CO)[C@H](N)[C@@H](O)[C@@H]1O[C@H]1O[C@H](CO)[C@@H](O)[C@H](O)[C@@H]1O,-3.41%,1.7,7.71,0.95,11.6%,1.1%,2,1.86,–,–,–,–
NCCNC(=O)c1ccc(Cl)cc1,-45.7%,1.23,-2.85,1.14,66.7%,11.9%,2,1.48,0.02 h (inactive),–,–,–
COC(=O)/C(=C1\OC(=O)C(c2ccccc2)C1=O)c1ccccc1 (stereo not given),-4.2%,0.04,9.72,2.13,31.4%,6.01%,2,0.0212,–,–,–,–
NCC1OC(OC2C(N)CC(N)C(OC3OC(CO)C(O)C(N)C3O)C2O)C(N)C(O)C1O (stereo not given),27.6%,0.94,-18,4.45,8.33%,-14.8%,2,1.28,–,–,–,–
COC(=O)C(C)C[N+](C)(C)C (stereo not given),-13.8%,1.1,-5.92,1.54,60.6%,0.97%,2,1.5,–,–,–,–
CC(=O)OCC(=O)[C@@]1(O)CC[C@H]2C3CCC4=CC(=O)CCC4(C)[C@@]3(F)[C@@H](O)CC21C (stereo not given in full),9.6%,1,20.3,0.71,88.9%,7.44%,2,1.14,–,–,–,–
Cc1cc(Nc2ccccc2C(=O)O)ccc1Cl,-21.2%,-0.11,-9.28,4.31,77.8%,-15.3%,1,-0.491,–,–,–,–
Nc1ncnc2c1ncn2C1OC(CO)[C@H](O)C1O (stereo not given in full),-97.3%,1.18,-9.49,1.64,80.6%,3.91%,2,1.96,–,–,–,–
CC(Oc1ccccc1)C(=O)NC1C(=O)N2C(C(=O)O)C(C)(C)S[C@H]12 (stereo not given in full),11.5%,1.28,-11.5,0.66,83.6%,4.57%,2,1.04,–,–,–,–
CC(=O)OCC(=O)[C@@]12OC(C)(C)O[C@@H]1C[C@H]1C3C[C@H](F)C4=CC(=O)C=CC4(C)[C@@]3(F)[C@@H](O)C[C@@]12C (stereo not given in full),-2.33%,1.28,14.3,0.88,85.9%,13.8%,2,0.953,–,–,–,–
NC[C@@H]1O[C@H](O[C@@H]2[C@@H](CO)OC(O[C@@H]3[C@@H](O)[C@H](N)C[C@H](N)[C@H]3OC3O[C@H](CO)[C@@H](O)[C@H](O)[C@H]3N)[C@@H]2O)[C@H](N)[C@@H](O)[C@@H]1O (stereo not given in full),-9.63%,1.53,1.69,1.36,42.9%,-14.4%,2,1.65,–,–,–,–
CC(=O)[C@H]1CCC2C3CC=C4C[C@@H](O)CC[C@]4(C)C3CC[C@@]21C (stereo not given in full),19.7%,0.01,-2.78,1.03,66.7%,-1.9%,2,0.0851,–,85.1% (inactive),69.9%,–
CCC(=O)c1ccc2c(c1)N(CC(C)N(C)C)c1ccccc1S2 (stereo not given),-29.2%,1.17,1.64,1.13,69.7%,-2.12%,–,1.33,–,–,–,–
C[C@@H]1CC2C3C[C@H](F)C4=CC(=O)C=CC4(C)C3(F)[C@@H](O)CC2(C)C1C(=O)COC(=O)C(C)(C)C (stereo not given in full),26.8%,0.1,-3.49,1.09,38%,10.9%,2,0.899,–,–,–,–
CC12CC[C@@H]3c4ccc(O)cc4CCC3[C@@H]1CCC2=O (stereo not given in full),-0.88%,0.11,10.3,0.91,62%,-29%,2,0.566,–,–,–,–
O=c1cc(-c2ccccc2)oc2cc(O)c(O)cc12,18.9%,1.42,7.3,1.21,41%,11%,2,0.852,–,–,–,–
CC12CCC(CC1=O)C2(C)C (stereo not given),15.1%,1.08,1.05,1.24,43.2%,5.12%,2,1.49,–,–,–,–
CN1CCN(C2CCCCCC2)CC1CCO (stereo not given),–,–,–,–,–,–,–,–,–,–,–,-0.575 (inactive)
CC(C)Cc1cn(C2CCN(C3CCCCCC3)CC2)nn1,–,–,–,–,–,–,–,–,–,–,–,-0.565 (inactive)

# — PubChem BioAssay
